Compound activity: PubChem BioAssay, The Scripps Research Institute Molecular Screening Center
Rows were chosen to be rich in hits. Some 2.6% of all compounds tested hit in one or more screens of this group.
PKA-R2B act – PKA-R2B complex activation | P22694+P31323 | AID 504700 | 0.079% of 340,000 active | activation, % at 11.4 µM | PKA-R2B holoenzyme dissociation, Cy5-IP20 fluorescence polarization; R2B truncated from residue 108, S112A mutant; 0% DMSO only, 100% 113 µM cGMP;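 active = activation above a cutoff set at the mean over all compounds plus 3 SD, cut at about 18% in these data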;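 note: higher means more holoenzyme dissociation and a rise in polarization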
Target sequence (P31323 whole entry, looked up, other chains not shown, the tested form may be a part): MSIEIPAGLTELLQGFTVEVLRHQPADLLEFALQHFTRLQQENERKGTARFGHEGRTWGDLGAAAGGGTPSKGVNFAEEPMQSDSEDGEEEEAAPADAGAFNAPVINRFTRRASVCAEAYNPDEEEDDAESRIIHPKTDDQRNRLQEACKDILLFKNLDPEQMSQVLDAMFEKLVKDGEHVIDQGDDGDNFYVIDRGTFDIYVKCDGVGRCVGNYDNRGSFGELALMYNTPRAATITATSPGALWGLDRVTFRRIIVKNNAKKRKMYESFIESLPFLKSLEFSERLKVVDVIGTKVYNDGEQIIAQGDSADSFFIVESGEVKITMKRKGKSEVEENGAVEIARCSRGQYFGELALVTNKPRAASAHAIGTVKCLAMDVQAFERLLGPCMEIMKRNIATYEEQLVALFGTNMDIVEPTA
PAFAH1B3 inh – blocks human PAF acetylhydrolase 1B catalytic subunit 3 | Q15102 | recombinant PAFAH1B3, FP-rhodamine probe, fluorescence polarization | inhibition, % at 3.39 µM | 0.28% of 340,000 active | AID 492972;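 active = inhibition above the screen-wide average of all tested compounds plus 3 SD, cut at about 25% in these data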
Target sequence (Q15102 whole entry, looked up): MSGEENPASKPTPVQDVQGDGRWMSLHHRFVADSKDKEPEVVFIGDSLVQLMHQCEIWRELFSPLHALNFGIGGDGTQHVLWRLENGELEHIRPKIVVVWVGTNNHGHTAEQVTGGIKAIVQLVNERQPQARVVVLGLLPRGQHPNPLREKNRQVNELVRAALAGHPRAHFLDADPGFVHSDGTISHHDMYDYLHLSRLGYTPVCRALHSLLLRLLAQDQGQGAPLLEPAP
PAFAH2 inh – PAFAH2 (human) inhibition; Q99487; recombinant PAFAH2, FP-rhodamine activity probe, fluorescence polarization; 0.99% of 340,000 active; inhibition, % at 3.39 µM;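 active = inhibition above the mean over all tested compounds plus 3 SD, cut at about 30% in these data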;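 note: inhibitors block probe labeling of enzyme so polarization drops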
pPAFAH inh – inhibitors of human plasma PAF acetylhydrolase (pPAFAH); Q13093; recombinant pPAFAH, FP-rhodamine probe fluorescence polarization; inhibition, % at 3.39 µM; 1.5% of 330,000 active;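 active = inhibition above the mean inhibition across the screen plus 3 SD, cut at about 25% in these data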;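 note: inhibitors block binding of the rhodamine activity-based probe so polarization drops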
PKA-R1A activ – activates the PKA-R1A holoenzyme complex. PKA-R1A dissociation, Cy5-IP20 fluorescence polarization; scaled: DMSO 0%, 113 µM cGMP 100%. activation, % at 11.4 µM. 0.083% of 340,000 active;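 active = percent activation above the mean of all tested compounds plus 3 SD, cut at about 19% in these data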;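 note: higher means more PKAc released from R1A so a rise in polarization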
PAFAH1B2 inh – PAFAH1B2 (human) inhibition | inhibition, % at 3.39 µM | recombinant PAFAH1B2, FP-rhodamine activity probe, fluorescence polarization | 1.2% of 340,000 active | P68402;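 active = inhibition above the mean of all tested compounds plus 3 SD, cut at about 24% in these data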
pPAFAH FP conf – confirmation of human plasma PAF acetylhydrolase (pPAFAH) inhibitors; recombinant pPAFAH, FP-Rh probe fluorescence polarization; AID 463230; inhibition, % at 3.39 µM; 72% of 2,300 active; shares compounds with pPAFAH inh;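 active = mean inhibition of the triplicate above the hit cutoff set for the earlier primary screen, cut at about 25% in these data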
Numbers stand for hits; i = inactive; nt = no result shown.

SMILES | PKA-R2B act | PAFAH1B3 inh | PAFAH2 inh | pPAFAH inh | PKA-R1A activ | PAFAH1B2 inh | pPAFAH FP conf
O=C(CSc1ccc(-c2ccco2)nn1)c1cccc([N+](=O)[O-])c1 | i | i | i | 37.6 | i | i | i
COc1cc(C=O)ccc1OCCOCCOc1ccc(Cl)cc1 | i | i | i | i | i | i | nt
C[C@H]1CN([C@@H](C)CO)C(=O)Cc2cc(NS(=O)(=O)c3ccc(Cl)cc3)ccc2O[C@@H]1CN(C)C(=O)Nc1cccc2ccccc12 | i | i | i | 49 | i | i | 54
COc1ccc(/C(N)=N/OC(=O)CCC2CCCC2)cc1OC | i | i | i | i | i | i | nt
CC[C@]12c3[nH]c4ccc(Cl)cc4c3CCN1C(=O)[C@@H](CC(=O)NC/C=C(\C)CCC=C(C)C)C[C@@H]2C(=O)N1CCN(C(=O)C2CC2)CC1 | i | i | i | i | i | i | nt
COc1ccc(-c2cc(=O)oc3c(O)c(O)ccc23)cc1 | i | i | i | 43.3 | i | i | 79.5
NC1=NC(=O)/C(=C/c2cc(Br)c(O)c(Br)c2)S1 | i | 34 | i | 48 | i | i | 42
O=C(CN1CCCCC1)N/N=C/c1ccc(Cl)cc1 | i | i | i | i | i | i | nt
O=C(Nc1ccnn1C1CCNCC1)c1ccc2c(c1)OCO2 | i | i | i | nt | i | i | nt
CN(C)c1ccc(N2C(=O)CSC2=S)cc1 | i | i | i | 36.8 | i | i | i
Cc1ccc(C)n1Cc1ccc(C(=O)O)cc1 | i | i | i | 47.2 | i | i | 62.2
O=S(=O)(c1ccc(NC(=S)N/N=C/c2ccc(O)c(O)c2)cc1)N1CCOCC1 | i | i | i | 65.2 | i | i | 61.1
COc1ccc(Cn2ccnc2)cc1[N+](=O)[O-] | i | i | i | i | i | i | nt
COc1ccc(C(=O)OCC(=O)NC(=O)NC2CCCC2)c(OC)c1 | i | i | i | i | i | i | nt
COC(=O)C1=C(C)N(C)C(=O)/C1=C\c1ccco1 | i | i | i | i | i | i | nt
COc1ccc(NC(=O)c2cc3c(-c4ccc(OC)c(OC)c4)nn(C)c3s2)cc1OC | i | i | i | 46.1 | i | i | 43.1
Cc1ccc(NC(=O)CSc2nc(O)cc(=O)n2-c2ccc(C)cc2)cc1 | i | i | i | i | i | i | nt
CCc1nc(SCc2cc(=O)[nH]c3ccccc23)c2c(C)c(C)sc2n1 | i | i | i | nt | i | i | nt
O=C(/C=C/c1ccco1)OCC(=O)c1ccc(OC(F)F)cc1 | i | i | i | 54.9 | i | i | i
Oc1ccc(-c2nc(-c3ccc(O)c(O)c3)cs2)cc1 | i | i | i | 49.5 | i | i | 37.9
O=C(CCCSc1ccccc1)Nc1nc(-c2ccco2)c(-c2ccco2)s1 | i | i | i | 56 | i | i | i
Cc1cc(O)c(C=O)c2c1C(=O)Oc1c(CO)c(O)c3c(c1O2)C(O)OC3=O (configuration not stated) | i | 33 | 48 | 89 | i | i | 27
CCc1ccc(Nc2n[n+](-c3ccccc3)c(-c3c(Cl)cccc3Cl)s2)cc1 | i | i | i | 56 | i | i | 34
O=S(=O)(c1ccc(NC(=S)NN=Cc2ccccc2O)cc1)N1CCCCC1 | i | i | i | nt | i | i | nt
COc1ccc([C@@H]2CC=C(C(=O)O)[C@H](c3ccccc3F)N2S(=O)(=O)c2ccccc2C)cc1 | i | i | i | i | i | i | nt
SMILES | PKA-R2B act | PAFAH1B3 inh | PAFAH2 inh | pPAFAH inh | PKA-R1A activ | PAFAH1B2 inh | pPAFAH FP conf
CCCS(=O)(=O)c1nc(S(=O)(=O)c2ccc(C)cc2)c(NCCCn2ccnc2)s1 | i | i | i | i | i | i | nt
O=C1N(C2CCCC2)C[C@@H]2C[C@@H](c3cccn3-c3nccs3)N3CCC[C@@]123 | i | i | i | i | i | i | nt
COc1cccc(C2(C)NC(=O)N(CC(=O)c3cc(C)n(C4CC4)c3C)C2=O)c1 (configuration not stated) | i | i | i | i | i | i | nt
CCOC(=O)c1c(-c2ccc(C)c(C)c2)csc1NC(=O)C1CC=CCC1C(=O)O (configuration not stated) | i | i | i | 41 | i | i | 39
Nc1cc(-c2nn[nH]n2)ccc1F | i | i | i | 42.6 | i | i | i
CC[C@H](C)[C@H]1CNC(=S)N1CC1CCN(CC)CC1 | i | nt | nt | nt | i | nt | nt
COc1ccc(C)cc1Nc1n[n+](-c2ccccc2)c(-c2c(Cl)cccc2Cl)s1 | nt | nt | nt | 53 | nt | nt | 53
O=C(NCc1ccc(F)cc1)c1cccc2c1C(=O)c1ccc(N3CCC(N4CCCCC4)CC3)cc1S2(=O)=O | i | nt | nt | nt | i | nt | nt
COc1cc(C2CC(=O)N3CN(Cc4ccco4)CSC3=C2C#N)ccc1OCc1ccccc1 (configuration not stated) | i | i | i | 36 | i | i | i
COc1cc2cc3c(N)c(C(=O)Nc4sc(C)c(C)c4C#N)sc3nc2cc1OC | i | i | i | 52 | i | i | i
O=C(OCc1cc(=O)n2ccsc2n1)c1ccccc1NCCO | i | i | i | 73.8 | i | i | i
Oc1c(Br)cccc1/C=N/c1ncn[nH]1 | i | i | i | i | i | i | nt
CC(OC(=O)CCCN=C1NS(=O)(=O)c2ccccc21)C(=O)N(C)c1ccccc1 (configuration not stated) | i | i | i | 68.0 | i | i | i
CNC[C@H](Cc1cccc2ccccc12)NC[C@H](CCSC)NCC1CCC(C(C)(C)C)CC1 (some centres not stated) | nt | nt | nt | i | nt | nt | nt
COc1cc(SC)ccc1C(=O)OCC(=O)NC1CC1 | i | i | i | i | i | i | nt
O=C(CSc1ccccc1F)NC(=O)c1ccc(Cl)cc1 | i | i | i | i | i | i | nt
O=C(Cn1cc[n+](CC(=O)c2ccccc2)c1)c1ccccc1 | i | i | i | i | i | i | nt
COc1cc2cc3c(N)c(C(=O)NCc4ccco4)sc3nc2cc1OC | i | i | i | i | i | i | nt
COc1ccc2noc3c2c1C(=O)c1ccccc1-3 | i | i | 38 | 38 | i | i | 25
O=C(NCc1cccnc1)c1ccc(-c2ccccc2[N+](=O)[O-])o1 | i | i | i | 56 | i | i | i
Cc1ccc(C)c(Cn2nnc3c(=O)[nH]c(C4CCN(S(=O)(=O)c5ccc(S(=O)(=O)NC6CC6)cc5)CC4)nc32)c1 | i | i | i | 41.8 | i | i | 46.5
N=C1C(c2ccccc2)=C(O)CN1c1cccc(S(=O)(=O)N2CCOCC2)c1 | i | i | i | 44 | i | i | i
